Source: PubChem BioAssay (National Center for Advancing Translational Sciences (NCATS))
GLP-1R agonist: activates the human GLP-1 receptor; P43220; HEK293 GLP-1R CRE-luciferase, luminescence, 4-6 h; cells express a hypersensitive GLP-1R form; Potency, µM (titrated, usually from 45.6 µM), for the others: at the highest dose activation, usual class: activators; actives 0.007% (n = 380,000); also: potency is read from the fitted curve at half-maximal effect; % of control where 0% means no effect
Target sequence (P43220 whole entry, looked up): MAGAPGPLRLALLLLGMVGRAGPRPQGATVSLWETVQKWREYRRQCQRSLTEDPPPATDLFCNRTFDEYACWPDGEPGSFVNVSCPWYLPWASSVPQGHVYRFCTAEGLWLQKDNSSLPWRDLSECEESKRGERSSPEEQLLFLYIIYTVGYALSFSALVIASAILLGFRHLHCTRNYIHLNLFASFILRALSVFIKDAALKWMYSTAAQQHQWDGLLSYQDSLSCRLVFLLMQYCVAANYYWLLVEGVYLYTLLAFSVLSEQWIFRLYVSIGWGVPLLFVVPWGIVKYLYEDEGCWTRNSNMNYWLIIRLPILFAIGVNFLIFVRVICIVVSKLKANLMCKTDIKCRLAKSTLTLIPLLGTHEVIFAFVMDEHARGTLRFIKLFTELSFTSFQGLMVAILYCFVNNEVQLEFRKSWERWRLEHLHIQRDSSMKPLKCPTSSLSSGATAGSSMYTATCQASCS
HEK293 tox: cytotoxicity in counter-screen for GLP-1R inverse agonists; HEK293 cAMP-luciferase reporter cells, luminescence, 24 h; Potency, µM (doses to about 38.3 µM), inactives show top-dose activity change, negative = inhibition, most hits filed as inhibitors; actives 0.13% (n = 410,000);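 also: loss of luciferase light is scored as toxicity; potency is read from the fitted curve at half-maximal effect; % is scaled to controls: 0 for no effect and ±100 for the full control effect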
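Cells in DMEM/10% Nu serum/1% pen-strep, 1536-well format. Pre-incubated 12 h, dosed with 23 nL compound, incubated a further 24 h. Luciferase detection, 12 min at room temp, luminescence.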
CCT modulator: modulators of cytosolic chaperonin (CCT/TRiC) activity. purified chaperonin ATPase assay, HTRF ADP detection, 30 min. activity change, % (no concentration beside the values), hits read low. actives 0.3% (n = 360,000); in the data active = activity change below about -30%; also: % is scaled to controls: 0 for no effect and ±100 for the full control effect
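TRiC at 40 or 20 nM final (batch-dependent) in 30 mM Tris pH 7.4, 100 mM KCl, 5 mM MgCl2, 1 mM DTT, with compound at single 76 uM and 10 uM ATP, 30 min at 37 deg C. ADP detected by HTRF Transcreener, 665/615 ratio.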
Mm-Cpn inhibitor: blocks the Methanococcus maripaludis chaperonin Mm-Cpn. AID 504842. Potency, µM (top dose mostly 76.9 µM), inactives show at the top dose activity, negative = inhibition, hits mostly inhibitors. purified Mm-Cpn ATPase, ADP Transcreener TR-FRET. actives 0.031% (n = 330,000); also: potency is read from the fitted curve at half-maximal effect; % is scaled to controls: 0 for no effect and ±100 for the full control effect; nearly all actives have a fitted effect of over 80% in size
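Purified archaeal Mm-CPN (25nM final) preincubated 10 min at 37degC with compound, then 10uM ATP for 30 min at 37degC; ADP measured by HTRF Transcreener TR-FRET; buffer 30 mM TRIS pH 7.4, 100mM KCl, 5mM MgCl2, 1mM DTT.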
uPA generation: inhibitors of cell surface uPA generation; AID 540303; Potency, µM (top dose mostly 38.3 µM), inactives show top-dose activity change, negative = inhibition, most hits filed as inhibitors; cell surface uPA generation assay, qHTS; actives 0.31% (n = 330,000); active = well fitted inhibition curve with a large enough effect; inconclusive = small, poorly fitted or top-dose-only effect; inactive = no such curve, though single readings can be large or run the other way; tested in mouse RAW 264.7 cells; also: potency is read from the fitted curve at half-maximal effect; % is scaled to controls: 0 for no effect and ±100 for the full control effect; nearly all actives have a fitted effect of over 55% in size
GLP1R inv ag: GLP-1 receptor (human) inverse agonism. P43220. HEK293 GLP-1R CRE-luciferase, luminescence, 24 h; GLP-1R form is constitutively active. Potency, µM (top dose mostly 38.3 µM), inactives show at the highest dose activity change, negative = inhibition, actives largely listed as inhibitors. actives 1.6% (n = 410,000). AID 624417; also: potency is read from the fitted curve at half-maximal effect; % is scaled to controls: 0 for no effect and ±100 for the full control effect; nearly all actives have a fitted effect of over 55% in size
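qHTS in 1536-well format: reporter HEK293 cells expressing constitutive GLP-1R activity in DMEM + 10% Nu serum, 24 hr with compounds at 37 deg C, luminescence read after 12 min with detection reagent.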
* = called active by the depositor. Shown are actives, neighbours in structure and some others; about 2.2% of the full set was active somewhere. Unless noted, calls follow the shape of the dose curve; as a rule, active = well fitted curve in the direction sought with a large enough effect; inconclusive = small, poorly fitted or top-dose-only effect, or another doubt; inactive = no such curve, though single readings can be large; an effect the other way counts as inactive or inconclusive.

What do the screens show for `CCOc1cccc2sc(N(CCCN(C)C)C(=O)c3ccc(S(=O)(=O)N(CC)Cc4ccccc4)cc3)nc12`?
GLP-1R agonist: -1.6%; HEK293 tox: inconclusive; CCT modulator: -0.7; Mm-Cpn inhibitor: -3.8%; uPA generation: -10.4%; GLP1R inv ag: 3.98µM*

Results for COc1ccc(-c2cc(C(F)(F)F)n3nc(C(=O)Nc4sc5c(c4C(=O)OC(C)C)CCC(C)C5)cc3n2)cc1 (centres undefined) ?
HEK293 tox: -7.0%; GLP1R inv ag: 7.0%

What do the screens show for `Cc1ccc(Nc2nccc(N(C)c3ccc4c(C)n(C)nc4c3)n2)cc1S(N)(=O)=O`?
GLP-1R agonist: -4.5%

Results for CCCC(c1nnnn1CC1CCCO1)N1CCN(c2nc3ccccc3s2)CC1 (centres undefined) ?
GLP-1R agonist: 6.4%; HEK293 tox: -1.4%; CCT modulator: -1.7; Mm-Cpn inhibitor: 2.3%; uPA generation: 1.1%; GLP1R inv ag: inconclusive

Results for CCOc1ccc(/C=N/NC(=S)NC2CC3C=CC2C3)cc1 (centres undefined) ?
GLP-1R agonist: 13.8%; HEK293 tox: 7.0%; CCT modulator: -2.5; Mm-Cpn inhibitor: -4.1%; uPA generation: 8.5%; GLP1R inv ag: 3.16µM*

Results for O=C(Nc1ccc(F)cc1)C(Cc1ccccc1)n1cccc1 (centres undefined) ?
GLP-1R agonist: 11.9%; HEK293 tox: -5.3%; CCT modulator: -1.4; Mm-Cpn inhibitor: -0.2%; uPA generation: 2.2%; GLP1R inv ag: 12.6µM*

How did CSc1nn(Cc2ccccc2C)c(NC(C)=O)c1S(=O)(=O)c1ccc(C)cc1 do in these assays?
HEK293 tox: 2.9%; GLP1R inv ag: inconclusive

Results for COc1ccc(NC(=O)CCOc2ccccc2F)cc1S(=O)(=O)N1CCCCC1 ?
GLP-1R agonist: 14.2%; HEK293 tox: -15.8%; CCT modulator: -1.6; Mm-Cpn inhibitor: -0.1%; uPA generation: 0.4%; GLP1R inv ag: inconclusive

How did CN(C(=S)Oc1ccc(C(=O)Nc2ccccc2)cc1)c1ccccc1 do in these assays?
GLP-1R agonist: 2.4%; HEK293 tox: 2.3%; CCT modulator: -0.9; Mm-Cpn inhibitor: -2.4%; uPA generation: -8.1%; GLP1R inv ag: 8.91µM*

How did CCN(CC)C(=O)Nc1ccc(OC[C@H](O)CNC(C)(C)C)c(C(C)=O)c1 do in these assays?
GLP-1R agonist: -1.1%

What do the screens show for `Cc1ccc(-c2nc(CS(=O)(=O)CC(=O)NCCCN(Cc3ccccc3)C(C)C)c(C)o2)cc1`?
GLP-1R agonist: 2.2%; HEK293 tox: inconclusive; CCT modulator: 1.5; Mm-Cpn inhibitor: 0.0%; uPA generation: inconclusive; GLP1R inv ag: 4.47µM*

What do the screens show for `CC(C)(C)c1ccc(CSC2=Nc3ccccc3C3=NC(CC(=O)NCc4cccs4)C(=O)N23)cc1` (centres undefined)?
HEK293 tox: 13.3%; GLP1R inv ag: 10µM*

Results for COc1ccc(NC(=O)CN2C(=O)CSc3ccc(S(=O)(=O)N4CCCC4)cc32)cc1OC ?
GLP-1R agonist: -2.6%; HEK293 tox: -12.9%; CCT modulator: -36.7*; Mm-Cpn inhibitor: -0.2%; uPA generation: 5.7%; GLP1R inv ag: -15.8%

What do the screens show for `CCN(c1ncnc2c1cnn2-c1cc(Cl)ccc1C)C1CCCCC1`?
HEK293 tox: -9.7%; GLP1R inv ag: 6.0%

What do the screens show for `O=C1c2ccccc2-c2nnc(-c3ccc(F)cc3)cc21`?
GLP-1R agonist: 10.8%; HEK293 tox: -6.4%; CCT modulator: -3.0; Mm-Cpn inhibitor: -1.0%; uPA generation: -16.4%; GLP1R inv ag: -9.4%

Results for COc1ccc(Cl)cc1NC(=O)CN(C)C(=O)c1cc2c(s1)CCCC2 ?
GLP-1R agonist: 3.4%; HEK293 tox: inconclusive; CCT modulator: 0.5; Mm-Cpn inhibitor: -2.5%; uPA generation: inconclusive; GLP1R inv ag: 5.01µM*
